Test results taken from PubChem BioAssay (NCATS).
Results filed as inconclusive are left out. The source made the active and inactive calls. Calls come from the whole dose curve; as a rule, active = well fitted curve in the direction sought with a large enough effect; inconclusive = small, poorly fitted or top-dose-only effect, or another doubt; inactive = no such curve, though single readings can be large; an effect the other way counts as inactive or inconclusive.

What was measured:
[1] = P-glycoprotein substrates identified in KB-8-5-11 adenocarcinoma cell line, qHTS therapeutic library screen (AID 1346987); note: nearly all actives have a fitted effect of over 65% in size; for activity change, negative = cytotoxicity: series mostly up to about 44 µM
How it was run: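 Luminescence from CellTiter-Glo, read 5 min after addition, quantified survival of KB-8-5-11 (P-gp-overexpressing) cells exposed to compounds for 72 h. AC50 was derived from concentration-response curves.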

[2] = system: Zika virus NS2B-NS3 protease (unlinked complex); experiment: Primary screen GU Rhodamine qHTS for Zika virus inhibitors: Unlinked NS2B-NS3 protease assay (AID 1347159); note: nearly all actives have a fitted effect of over 60% in size
How it was run: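 Percent inhibition came from the 15-min rise in Rhodamine110 fluorescence (1.5 microM substrate, ~15% conversion), normalized to no-inhibitor and no-enzyme wells and Hill-fitted. Unlinked protease, 25 nM, pH 8.0 Tris buffer; compounds up to 114 microM, 15-min preincubation.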

[3] = system: Zika virus NS2B-NS3 protease (linked construct); experiment: Primary screen NINDS Rhodamine qHTS for Zika virus inhibitors (AID 1347160); note: nearly all actives have a fitted effect of over 55% in size
How it was run: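 Rhodamine110-peptide cleavage (1.5 µM substrate) by 25 nM linked NS2B-NS3 enzyme at pH 8.0 (Tris, Tween 20), after 15 min RT preincubation with compounds; 15-min fluorescence change normalized to controls and Hill-fitted.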
% is set by controls: 0 for no effect and ±100 for the full control effect.

CC(C)(C)NS(=O)(=O)c1ccc(-c2ccc3[nH]nc(N)c3c2)cc1
inactive: Potency [1] | Potency [2] | Potency [3]

COc1cc(O)cc2c1C(=O)OC(C)C2 (stereo unspecified)
inactive: Potency [1] | Potency [2] | Potency [3]

N#CN1CCC[C@@H](n2nc(-c3ccc(Oc4ccc(F)cc4F)cc3)c(C(N)=O)c2N)C1
inactive: Potency [1] | Potency [2] | Potency [3]

COc1c2c(c(C)c3c1C(=O)OC3)OC1(C)CC(O)C34OC(O)(CCC3(C)C1C2)OC4(C)C (stereo unspecified)
inactive: Potency [1] | Potency [2] | Potency [3]

NC1Nc2ccccc2C1(N)CC1NC(=O)C(Cc2ccccc2)NC(=O)C(Cc2ccccc2)NC1=O (stereo unspecified)
inactive: Potency [1] | Potency [2] | Potency [3]

Cn1cc(CCn2cnc(-c3cnn(C)c3)c2-c2ccc(C#N)cc2)cn1
inactive: Potency [1] | Potency [2] | Potency [3]

CC(=O)O[C@@H](C[C@@H]1C=C(C)C(=O)O1)[C@H](C)[C@H]1CCC2[C@@]3(C)CC[C@H](O[C@@H]4O[C@H](CO)[C@@H](O)[C@H](O)[C@H]4O[C@@H]4O[C@@H](C)[C@H](O)[C@@H](O)[C@H]4O)C(C)(C)C3CC[C@@]2(C)[C@@]12COC(=O)C2 (stereo partly specified)
inactive: activity change, negative = cytotoxicity [1] -0.38% [at 9.29 µM] | Potency [2] | Potency [3]

CCC(C)C1NC(=O)C2C(C)CCN2C(=O)C(CC(O)CO)OC(=O)CCNC(=O)C(C)N(C)C(=O)C(C(C)C)N(C)C1=O (stereo unspecified)
inactive: Potency [1] | Potency [2] | Potency [3]

C=C(C(=O)O)[C@@H]1CC[C@@]2(C)CCC[C@@](C)(O)[C@@H]2C1
inactive: Potency [1] | Potency [2] | Potency [3]

C[C@]12CCC[C@](C)(C(=O)O)C1CCC13CC(CO)C(CCC12)C3 (stereo partly specified)
inactive: Potency [1] | Potency [2] | Potency [3]

C=C1CCC(OC(C)=O)C2(C)CC3OC(=O)C(C)=C3CC12 (stereo unspecified)
inactive: Potency [1] | Potency [2] | Potency [3]

CC1(C)CC[C@]2(C(=O)O)CC[C@]3(C)C(=CCC4[C@@]5(C)C(=O)C[C@H](O)[C@@](C)(CO)C5CC[C@]43C)[C@@H]2C1 (stereo partly specified)
inactive: Potency [1] | Potency [2] | Potency [3]

C=C1C(=O)O[C@@H]2C[C@]3(C)[C@@H](CCC(C)=O)[C@@H]3C[C@H]12
inactive: Potency [1] | Potency [2] | Potency [3]

CC1=C2C(=O)C=C(CO[C@@H]3O[C@H](CO)[C@@H](O)[C@H](O)[C@H]3O)[C@@H]2[C@H]2OC(=O)[C@H](C)[C@@H]2[C@@H](O)C1
inactive: Potency [1] | Potency [2] | Potency [3]

C=C(C)[C@@H]1CC[C@]2(C(=O)O)CC[C@]3(C)[C@H](CCC4[C@@]5(C)CCC(=O)C(C)(C)C5C(O)C[C@]43C)C12 (stereo partly specified)
inactive: Potency [1] | Potency [2] | Potency [3]

On1ncc(C2CCNCC2)c1-c1cccc(-c2ccccc2)c1
inactive: Potency [1] | Potency [2] | Potency [3]

CN[C@H](CNC(=O)N1CCC[C@@H]([C@@H](OCCNC(=O)OC)c2cccc(Cl)c2)C1)C[C@H]1CCCOC1
inactive: Potency [1] | Potency [2] | Potency [3]

CC1C2=CC(=O)OC2(O)CC2C1C(O)CC1C(C)(CO)CCCC21C (stereo unspecified)
inactive: Potency [1] | Potency [2] | Potency [3]

CC(=O)OCC1OC(OC2COC(OC3COC(OC4C(OC5C(CO)OC(OC6CCC7(C)C(CCC8(C)C7CC=C7C9CC(C)(C)CCC9(C(=O)OC9OC(CO)C(O)C(O)C9OC9OCC(OC%10OCC(O)(CO)C%10O)C(O)C9O)C(O)CC78C)C6(C)C)C(O)C5O)OCC(O)C4O)C(O)C3O)C(O)C2O)C(OC(=O)/C=C/c2ccccc2)C(O)C1OC(C)=O (stereo unspecified)
inactive: activity change, negative = cytotoxicity [1] 0.531% [at 5.11 µM] | activity change, negative = inhibition [2] 8.67% [at 19.1 µM] | Potency [3]

O=C(/C=C/c1ccc(O)cc1)OCC1OC(O)C(OC2OC(CO)C(O)C(O)C2O)C(O)C1O (stereo unspecified)
inactive: Potency [1] | Potency [2] | Potency [3]

CC(O)CCc1ccc(O[C@@H]2O[C@H](CO)[C@@H](O)[C@H](O)[C@H]2O)cc1 (stereo partly specified)
inactive: Potency [1] | Potency [2] | Potency [3]

CC1(CO)CCCC2(C)C1C(OC(=O)c1ccccc1)CC1C(=O)OCC12O (stereo unspecified)
inactive: Potency [1] | Potency [2] | Potency [3]

COc1cc2c(cc1OC)N1C(=O)C[C@@]34C=CC[N@+]5([O-])CC[C@H]2[C@H](CC3)[C@@]145
inactive: Potency [1] | Potency [2] | Potency [3]

CCN=C1N[C@@H]2[C@@H](O)[C@H](O)[C@@H](CO)O[C@@H]2S1
inactive: Potency [1] | Potency [2] | Potency [3]

CCCNCCOc1ccc(NC(=O)c2c[nH]c3c2C(=O)CCC3)cc1F
inactive: Potency [1] | Potency [2] | Potency [3]

Cc1cn2cc(CC(=O)N3CCC4(CC3)CN(Cc3ccc(-n5nccn5)cc3Cl)C4)nc2s1
inactive: Potency [1] | Potency [2] | Potency [3]

c1ccc2c(Nc3nnc(-c4ccncc4)s3)cccc2c1
inactive: Potency [1] | Potency [2] | Potency [3]
